Source: PubChem BioAssay
HEK293 tox = HEK 293 cell cytotoxicity | 94,000 compounds, 6.6% hits | Potency, µM (top dose mostly 115 µM), inactives show at the highest dose activity change, negative = cytotoxicity, actives largely listed as inhibitors | AID 1345083 | HEK 293 viability, ATP luminescence (CellTiter-Glo), 48-72 h; note: % is set by controls: 0 for no effect and ±100 for the full control effect; nearly all actives have a fitted effect of over 60% in size
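Cells seeded first (HEK 293, 250 cells/well), then compound added by pintool. Incubation ran 48 or 72 hr at 37 degree Celsius. CellTiter-Glo was added and luminescence imaged after 10 min at room temperature.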
FLuc inh = Photinus pyralis luciferase inhibition | purified P. pyralis luciferase, luminescence, biochemical | Potency, µM (highest dose often 115 µM), actives largely listed as inhibitors | 76,000 compounds, 2.5% hits | AID 1347043; note: % is set by controls: 0 for no effect and ±100 for the full control effect; nearly all actives have a fitted effect of over 65% in size
Target sequence (P08659 whole entry, looked up): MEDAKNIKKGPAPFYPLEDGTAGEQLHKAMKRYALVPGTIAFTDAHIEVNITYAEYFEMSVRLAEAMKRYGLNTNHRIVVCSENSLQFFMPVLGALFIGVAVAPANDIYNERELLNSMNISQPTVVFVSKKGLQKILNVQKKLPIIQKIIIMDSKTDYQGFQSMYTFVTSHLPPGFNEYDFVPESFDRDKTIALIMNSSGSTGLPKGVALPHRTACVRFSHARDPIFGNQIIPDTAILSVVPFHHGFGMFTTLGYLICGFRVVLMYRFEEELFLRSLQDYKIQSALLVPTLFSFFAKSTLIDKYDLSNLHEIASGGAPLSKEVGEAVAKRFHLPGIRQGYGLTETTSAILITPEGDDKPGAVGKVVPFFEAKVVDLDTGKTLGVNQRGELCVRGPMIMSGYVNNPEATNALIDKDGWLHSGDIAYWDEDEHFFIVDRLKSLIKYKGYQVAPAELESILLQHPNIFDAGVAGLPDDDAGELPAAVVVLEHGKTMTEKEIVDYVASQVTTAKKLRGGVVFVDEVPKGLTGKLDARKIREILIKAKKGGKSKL
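Inhibitors were tested against purified firefly luciferase in a biochemical, low-substrate format (both substrates at 10uM) and luminescence measured with a CCD imager.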
GPT2 inh = GPT2 alanine aminotransferase inhibition. Q8TD30. Recombinant GPT2, coupled pyruvate oxidase/HRP Amplex Red fluorescence. Potency, µM (series often up to 57.7 µM), without a hit: at the highest dose activity change, negative = inhibition, most hits filed as inhibitors. 100,000 compounds, 0.25% hits; note: % is set by controls: 0 for no effect and ±100 for the full control effect; nearly all actives have a fitted effect of over 60% in size
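Fluorescence read-out: pyruvate from GPT2 turnover coupled to pyruvate oxidase, HRP and Amplex Red (0.2mM ThPP, 0.2U/mL PO and HRP, 50uM Amplex final). Substrates 250uM a-KG, 2mM L-alanine; enzyme 10ng/uL; 30 min RT.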
NPR1 antag = human Npr1 receptor antagonism; P16066; HEK293 hNpr1 GloSensor cGMP, ANP-stimulated luminescence; Potency, µM (highest dose often 46.3 µM), for the others: top-dose activity change, negative = inhibition, hits mostly inhibitors; 76,000 compounds, 1.6% hits; AID 1347048; calls by dose curve; note: % is set by controls: 0 for no effect and ±100 for the full control effect; nearly all actives have a fitted effect of over 60% in size
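Compound pre-incubated 30 min at room temperature on GloSensor-loaded HEK293 cells stably carrying hNpr1 and the pGS-40F cGMP biosensor. Stimulation uses hNppA at 0.1 nM final; luminescence is taken at baseline and 20 min post-agonist.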
NIH3T3 tox = kills NIH 3T3 cells. NIH 3T3 viability, CellTiter-Glo ATP luminescence, 48-72 h. Potency, µM (top dose mostly 96.7 µM), for inactives: top-dose activity change, negative = cytotoxicity, usual class: inhibitors. 94,000 compounds, 4.3% hits. AID 1345082; note: % is set by controls: 0 for no effect and ±100 for the full control effect; nearly all actives have a fitted effect of over 55% in size
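Cytotoxicity was measured by CellTiter-Glo ATP luminescence after 48 or 72 h compound exposure at 37 °C. Mouse NIH 3T3 fibroblasts were seeded at 400 cells/well and dosed by 23 nL pin transfer.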
NPR1 antag cnf = hNpr1 antagonism, confirmation assay | shares compounds with NPR1 antag | HEK293 hNpr1 cGMP GloSensor luminescence, ANP-stimulated | Potency, µM (top dose mostly 57.6 µM), for inactives: at the top dose activity change, negative = inhibition, usual class: inhibitors | 1,400 compounds, 76% hits | AID 1347044; calls by dose curve; note: nearly all actives have a fitted effect of over 70% in size
Npr2 selectivity = selectivity test of Npr1 antagonists against human Npr2; shares compounds with NPR1 antag; HEK293 hNpr2 GloSensor cGMP luminescence, CNP-stimulated; Potency, µM (highest dose often 57.6 µM), inactives show top-dose activity change, negative = inhibition, hits mostly inhibitors; 1,400 compounds, 67% hits; AID 1347046; calls by dose curve; note: nearly all actives have a fitted effect of over 70% in size
FLuc counter = FLuc enzyme inhibition, Npr1 counter-screen; Potency, µM (doses to about 57.6 µM), for the others: at the highest dose activity change, negative = inhibition, actives largely listed as inhibitors; purified FLuc enzyme, luminescence, Km substrate; shares compounds with NPR1 antag; 1,400 compounds, 0.7% hits; AID 1347047; note: 0% is about no effect
GloSensor ctrl = control cell line activity, Npr1 antagonist counter-screen. Potency, µM (series often up to 57.6 µM), for inactives: top-dose activity change, negative = inhibition, usual class: inhibitors. 1,400 compounds, 69% hits. HEK293 GloSensor cGMP, SNP-stimulated, luminescence. shares compounds with NPR1 antag. AID 1347051; calls by dose curve; note: % is set by controls: 0 for no effect and ±100 for the full control effect; nearly all actives have a fitted effect of over 70% in size
The depositor's hits bear a star; i = inactive; ? = inconclusive; . = no result given; [ ] = remark or other dose. A selection: hits, their analogues and other compounds. The true share with any hit is near 10%. Unless noted, calls come from the whole dose curve; as a rule, active = well fitted curve in the direction sought with a large enough effect; inconclusive = small, poorly fitted or top-dose-only effect, or another doubt; inactive = no such curve, though single readings can be large; an effect the other way counts as inactive or inconclusive. Potency is the fitted concentration of half-maximal effect.

SMILES	HEK293 tox	FLuc inh	GPT2 inh	NPR1 antag	NIH3T3 tox	NPR1 antag cnf	Npr2 selectivity	FLuc counter	GloSensor ctrl
CCc1ccc(C(=O)N2CCC(Cc3nc(-c4ccc(F)cc4)no3)CC2)cc1	?	i	0.0%	1.26µM*	?	1.53µM*	1.72µM*	4.2%	1.53µM*
COc1ccc(-c2cc(N3CCN(C(=O)c4ccc(Cl)cc4OC)CC3)n[nH]2)cc1	?	i	i	?	?	.	.	.	.
CC1(C(=O)NCc2cnccn2)CCc2cnc(Nc3ccccc3)nc21 (centres undefined)	?	i	-14.9%[88.5 µM]	4.2%[70.6 µM]	?	.	.	.	.
Cc1nn2c(c1-c1cccnc1N1CCOCC1)N(C(=O)Cc1cccc(Cl)c1)CCC2	3.8%	i	1.4%	-21.0%	?	-26.9%	?	0.1%	6.6%
Cc1ccc(NC(=O)C2CCN(c3cc(C(F)(F)F)ncn3)CC2)cc1F	?	i	i	5.01µM*	?	6.85µM*	10.9µM*	5.5%	6.11µM*
Cc1cc(OCCN2CCOCC2)c(C)c2c1CC[C@@H]([C@H](C)C(=O)N1CCCCC1)C2	20µM*	i	-19.4%[88.5 µM]	17.8µM*	?	39.6µM*	35.3µM*	1.6%[86.2 µM]	?
COc1ccc(-c2cc(N3CCN(C(=O)c4ccc(F)cc4F)CC3)n[nH]2)cc1	?	i	i	0.0%	?	.	.	.	.
Cc1ccsc1C(=O)N1CCC2(CC1)N=C(c1cccc(Br)c1)NO2	?	i	-1.0%	12.6µM*	?	27.3µM*	?	3.3%	27.3µM*
COc1ccccc1-c1cccc(C(=O)N2CCN([S+](=O)([O-])c3cccc(C(F)(F)F)c3)CC2)c1	?	.	i	.	?	.	.	.	.
Cc1sc2cc(C(=O)N3CCCC3)[nH]c2c1CN1CCCCC1	-4.1%	i	4.6%	-0.4%	4.4%	.	.	.	.
Cc1noc(C)c1-c1cc2c(cc(-c3ccccc3)n2C)c(-c2cccnc2)n1	?	i	?	-23.9%[70.6 µM]	?	.	.	.	.
Cc1ccc(C)c(NC(=O)N2CCC(Oc3ncccc3C(=O)N3CCCCC3)C2)c1 (centres undefined)	?	i	i	2.7%	?	.	.	.	.
C[S+](=O)([O-])c1ccc(-c2nnc3ccc(C(=O)NCc4ccccn4)cn23)cc1	4.8%	.	i	.	-3.4%	.	.	.	.
O=C1CCN(Cc2ccc(F)cc2F)CCCC(c2nc(-c3cnccn3)no2)CCN1 (centres undefined)	?	i	i	1.7%	?	.	.	.	.
O=C(Cc1ccccc1Cl)N1CCC(Cc2nc(-c3ccccc3)no2)CC1	?	i	?	?	?	.	.	.	.
COCCN1C(=O)CO[C@H]2CN(CCCc3ccccc3)C[C@H]21	?	i	-4.1%[88.5 µM]	14.1µM*	?	15.7µM*	19.8µM*	-2.1%[86.2 µM]	12.5µM*
CN1C(=O)Cc2ccccc2C1C(=O)N1CCN(c2ccc(F)cc2)CC1 (centres undefined)	-1.1%	i	0.9%	3.3%	-2.3%	.	.	.	.
Cc1ccc(-c2cn3cc(C(=O)NCCc4ccccc4)nc3s2)cc1	-7.4%	.	i	.	-22.1%	.	.	.	.
CN(Cc1ccccc1)Cc1cc(C[C@H]2CNCC[C@H]2CC(=O)N2CCN(c3ccccn3)CC2)no1	-14.5%	i	-3.8%	4.0%	0.8%	.	.	.	.
O=C(NCCNC(=O)c1ccc(-c2cccc(C(F)(F)F)c2)cc1)c1ccccc1	-24.7%	.	.	.	-5.6%	.	.	.	.
COCCn1c(=O)c(C(=O)N2CCC(C#N)CC2)nc2cccnc21	0.0%	.	i	.	i	.	.	.	.
Cc1c(F)cccc1NC(=O)Nc1cccc(-c2nnc3n2CCCC3)c1	11.2%	?	-3.9%	3.4%	i	.	.	.	.
COc1cccc(CN2CCC(Oc3ccccc3-c3nc(-c4ccncc4)no3)C2)c1 (centres undefined)	?	i	1.3%	?	25.1µM*	?	?	?	0.1%
CC(=O)Nc1ccc(C(=O)N2CCC3(CC2)N=C(c2ccc(Cl)cc2)NO3)cc1	?	i	i	?	-19.4%	21.7µM*	?	-3.8%	21.7µM*
Cc1ccc([S+](=O)([O-])NCCNC(=O)c2cccc(-c3ncccc3C#N)c2)cc1	-26.7%	.	1.5%	.	-25.9%	.	.	.	.
SMILES	HEK293 tox	FLuc inh	GPT2 inh	NPR1 antag	NIH3T3 tox	NPR1 antag cnf	Npr2 selectivity	FLuc counter	GloSensor ctrl
Cc1ccc(NC(=O)C2CCN(c3cc(C(F)(F)F)ncn3)CC2)cc1Cl	?	i	i	10µM*	17.8µM*	12.2µM*	19.3µM*	-1.4%	12.2µM*
N#Cc1ccc(CN2CCC3(CC2)CC(=O)c2ccccc2O3)cc1	?	i	-13.9%[88.5 µM]	28.2µM*	?	31.4µM*	35.3µM*	1.6%[86.2 µM]	25µM*
CCOc1cccn2c(=O)c(-c3cc(C)n(-c4ccc(Cl)cc4)n3)c(C)nc12	?	i	-6.7%	-1.3%	-15.4%	.	.	.	.
COCCN1C(=O)c2ccccc2C(C(=O)Nc2cc(Cl)ccc2OC)C12CCCC2 (centres undefined)	?	i	i	?	-21.7%	13.7µM*	8.62µM*	5.3%	11.5%
CC(C)c1ccc(NC(=O)C2CCN(c3cc(C(F)(F)F)ncn3)CC2)cc1	?	i	i	7.08µM*	?	7.69µM*	8.62µM*	4.5%	4.85µM*
COCC(=O)NC[C@H]1CCN(Cc2ccccc2)C[C@H]1N(C)C	-16.7%	i	i	-2.9%	-9.6%	.	.	.	.
O=C(NCC1Cn2cccc2CN1Cc1ccccc1)c1ccccn1 (centres undefined)	-13.3%	.	i	.	-22.8%	.	.	.	.
CCN1C(=O)C2(CCN(S(=O)(=O)Cc3ccccc3Cl)CC2)c2ccccc21	?	i	i	-8.4%	-10.1%	.	.	.	.
